According to PubChem BioAssay AID1159580 (chemical genetic matrix, 2015):
Several values for one entry are separate records, joined by “and”; a condition that tells them apart may be missing. Identical values can stand only once. Screen size: about 5,500 compounds; about 2,000 (36%) were called active. Another 18% or so got no clear call; they are omitted. Cut-off read from the data, not from the text of the source: active = normalized growth mostly below about 0.91 (no sharp cut-off); inconclusive = no clear call, values can overlap the other calls; inactive = mostly above about 0.92. This is one part of the list.

Assay: chemical genetic growth profiling, strain panel (AID 1159580);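 note: tested at 20 µM; growth read once vehicle control cultures reached saturation at 30 °C; 1 = growth at the plate median or of vehicle wells; lower values mean less growth of the strain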
Settings: S. cerevisiae deletion strains, growth OD

Measured: normalized growth

O=C(O)c1ccccc1OP(=O)(O)O
inactive: locus YAL021C, strain ccr4, hits give low values 0.962 | locus YAL026C, strain drs2, hits give low values 1.01 | locus YAL030W, strain snc1, hits give low values 1 | locus YBL061C, strain skt5, hits give low values 1.01 | locus YBR009C, strain hhf1, hits give low values 1.03 | locus YBR021W, strain FUR4, hits give low values 1.01 | locus YBR023C, strain chs3, hits give low values 1.01 | locus YBR171W, strain sec66, hits give low values 1.01 | locus YBR229C, strain ROT2, hits give low values 1.01 | locus YBR231C, strain swc5, hits give low values 1.02 | locus YBR279W, strain paf1, hits give low values 1 | locus YCL011C, strain gbp2, hits give low values 1.01 | locus YCL016C, strain dcc1, hits give low values 1 | locus YCL029C, strain bik1, hits give low values 0.994 | locus YCL061C, strain MRC1, hits give low values 1 | locus YCL069W, strain vba3, hits give low values 0.997 | locus YCR088W, strain abp1, hits give low values 1.01 | locus YDL005C, strain med2, hits give low values 1 | locus YDL035C, strain GPR1, hits give low values 1.01 | locus YDL040C, strain nat1, hits give low values 0.996 | locus YDL074C, strain BRE1, hits give low values 1.02 | locus YDL101C, strain DUN1, hits give low values 1.02 | locus YDL134C, strain PPH21, hits give low values 1.02 | locus YDL185W, strain tfp1, hits give low values 0.976 | locus YDL192W, strain arf1, hits give low values 0.989 | locus YDR001C, strain nth1, hits give low values 0.993 | locus YDR069C, strain doa4, hits give low values 1.02 | locus YDR101C, strain arx1, hits give low values 1.01 | locus YDR137W, strain rgp1, hits give low values 0.987 | locus YDR150W, strain NUM1, hits give low values 1.01 | locus YDR159W, strain sac3, hits give low values 1.02 | locus YDR162C, strain NBP2, hits give low values 1.02 | locus YDR195W, strain ref2 1.01 | locus YDR297W, strain sur2, hits give low values 1 | locus YDR318W, strain mcm21, hits give low values 0.992 | locus YDR334W, strain swr1, hits give low values 1 | locus YDR335W, strain msn5, hits give low values 1.01 | locus YDR388W, hits give low values 0.987 | locus YDR392W, strain spt3, hits give low values 0.979 | locus YDR502C, strain sam2, hits give low values 0.994 | locus YEL003W, strain gim4, hits give low values 1.01 | locus YEL037C, strain rad23, hits give low values 0.997 | locus YEL061C, strain CIN8 (second series), hits give low values 1.01 | locus YEL061C, strain CIN8, hits give low values 1.01 | locus YER015W, strain faa2, hits give low values 1.01 | locus YER016W, strain bim1, hits give low values 1 | locus YER110C, hits give low values 0.992 | locus YER111C, strain swi4, hits give low values 1.01 | locus YER155C, strain BEM2 (second series), hits give low values 1.05 | locus YER155C, strain BEM2, hits give low values 1.01 | locus YER167W, strain BCK2, hits give low values 1.01 | locus YFR010W, strain ubp6, hits give low values 1.03 | locus YGL078C, strain dbp3, hits give low values 0.997 | locus YGL086W, strain mad1, hits give low values 0.996 | locus YGL167C, strain pmr1, hits give low values 1.01 | locus YGL173C, strain kem1, hits give low values 1.01 | locus YGL227W, strain vid30, hits give low values 1.01 | locus YGL240W, strain doc1, hits give low values 1.02 | locus YGL248W, strain PDE1, hits give low values 1.02 | locus YGL253W, strain hxk2, hits give low values 1.04 | locus YGR135W, strain pre9, hits give low values 0.988 | locus YGR252W, strain gcn5, hits give low values 0.97 | locus YHR013C, strain ard1, hits give low values 0.997 | locus YHR027C, strain rpn1, hits give low values 1 | locus YHR030C, strain SLT2, hits give low values 1.01 and 0.96 | locus YHR079C, strain IRE1 (second series), hits give low values 0.996 | locus YHR079C, strain IRE1, hits give low values 0.95 | locus YHR094C, strain hxt1, hits give low values 0.991 | locus YHR129C, strain ARP1, hits give low values 1.01 | locus YHR142W, strain chs7, hits give low values 0.958 | locus YHR200W, strain rpn10, hits give low values 0.995 | locus YIL066C, strain RNR3, hits give low values 1.02 | locus YIL073C, strain SPO22, hits give low values 0.999 | locus YIL125W, strain kgd1, hits give low values 0.987 | locus YIR030C, strain dcg1, hits give low values 0.995 | locus YJL092W, strain hpr5, hits give low values 1 | locus YJL095W, strain BCK1 (second series), hits give low values 1 | locus YJL095W, strain BCK1, hits give low values 1.03 and 0.973 | locus YJL115W, strain asf1, hits give low values 0.99 | locus YJL129C, strain trk1, hits give low values 1 | locus YJL134W, strain LCB3, hits give low values 1 | locus YJL154C, strain vps35, hits give low values 0.996 | locus YJL164C, strain tpk1, hits give low values 0.981 | locus YJL166W, strain qcr8, hits give low values 1.01 | locus YJL168C, strain set2, hits give low values 0.986 | locus YJL187C, strain SWE1 (second series), hits give low values 1.02 | locus YJL187C, strain SWE1, hits give low values 0.997 | locus YJR043C, strain POL32, hits give low values 1.01
